Experimental data as given in the supplement of paper PMC8699584.
Values joined by “and” are separate entries in the source; they are usually repeats but may differ in a detail not shown here. Identical values can stand only once. Counter-ions that a name gives are not always drawn. ± gives the standard deviation of the averaged measurements.

System: Molm13
Experiment: cell viability relative to DMSO control (bortezomib = 0%); higher = less growth inhibition
Settings: 10 nM; 72 h
In short: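 Viability was determined with CellTiter-Glo luminescence. Acute myeloid leukemia cells (1000 per well, 50 µL) were exposed for 72 h to 679 approved and investigational compounds at a single 10 nM dose in 384-well plates. Percentages came from per-plate linear regression, setting DMSO-treated wells to 100% and positive-control-treated wells to 0%.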

SMILES	cell viability
COc1ccc(COc2ccc(Cc3cnc(N)nc3N)cc2OC)cc1	110 ± 17%
Nc1ccn([C@@H]2O[C@H](CO)[C@@H](O)C2(F)F)c(=O)n1 [Gemcitabine]	-0.99 ± 5.6%
C=CC(=O)Nc1cc2c(Nc3ccc(F)c(Cl)c3)ncnc2cc1OCCCN1CCOCC1 [Canertinib (CI-1033)]	118 ± 10%
COc1ccc(-n2c(SCC#N)nc3sc4c(c3c2=O)CCCC4)cc1 [Necrostatin-5]	102 ± 3.9%
CNC(=O)Nc1cc(Oc2cncc(C)c2)c(-c2ccc(OCC(C)(C)O)nc2)cn1	101.5 ± 0.58%
COc1cc2c(Nc3ccc(NC(=O)c4ccccc4)cc3)ncnc2cc1OCCCN1CCOCC1	87.8 ± 50%
CCOC(=O)c1c2c3c(cccc3[nH]c1=O)C(=O)c1ccccc1-2	124 ± 7.7%
CS(=O)(=O)CCNCc1ccc(-c2ccc3ncnc(Nc4ccc(OCc5cccc(F)c5)c(Cl)c4)c3c2)o1	103 ± 8.2%
CNC(=O)c1cccc(-c2ccc3c(N4CCOC[C@@H]4C)nc(N4CCOC[C@@H]4C)nc3n2)c1	83.69 ± 0.63%
O=C(Nc1nc2cccc(-c3ccc(CN4CCS(=O)(=O)CC4)cc3)n2n1)C1CC1 [Filgotinib (GLPG0634)]	86.4 ± 6%
CN1CCN(CCCNc2ncc(Cl)c(-c3cc4c(C(=O)NC5CC5)cccc4s3)n2)CC1	110 ± 3.6%
CS(=O)(=O)N1CCc2c(-c3cnc(N)nc3)nc(N3CCOCC3)nc21	119.7 ± 0.72%
CC(=O)c1c(C)c2cnc(Nc3ccc(N4CCNCC4)cn3)nc2n(C2CCCC2)c1=O	89.3% and 111%
CC(C)c1ccc2c(c1)CC[C@H]1[C@](C)(CN)CCC[C@]21C [Leelamine]	96.7 ± 8.5%
COc1ccc(CNC(=O)Nc2ncc([N+](=O)[O-])s2)cc1	107 ± 7.3%
O=C(O)c1cc(O)c2c(c1)[C@@H]([C@H]1c3cc(C(=O)O)cc(O)c3C(=O)c3c(O[C@@H]4O[C@H](CO)[C@@H](O)[C@H](O)[C@H]4O)cccc31)c1cccc(O[C@@H]3O[C@H](CO)[C@@H](O)[C@H](O)[C@H]3O)c1C2=O [Sennoside B]	101 ± 12%
COc1cc(Nc2ncc(F)c(Nc3ccc4c(n3)NC(=O)C(C)(C)O4)n2)cc(OC)c1OC [R406 free base]	101.7 ± 0.97%
Cc1cc2sc(NC(=O)Cc3ccccc3)nc2cc1Cl	116 ± 19%
O=c1cc(N2CCOCC2)oc2c(-c3cccc4c3sc3ccccc34)cccc12	108 ± 5.3%
COc1cc2ccc(=O)oc2cc1O [Scopoletin]	102.2 ± 0.33%

SMILES	cell viability
O=C(NC[C@H](O)CO)c1ccncc1Nc1ccc(I)cc1F	91.6% and 95%
Cc1c(NC(=O)OC[C@@H]2COCCN2)cn2ncnc(Nc3ccc4c(cnn4Cc4cccc(F)c4)c3)c12	105 ± 8%
c1ccc(-c2[nH]ncc2-c2ccnc3ccccc23)nc1	102% and 105%
Nc1ccc(C(=O)Nc2cccc(-c3nc(N4CCOCC4)c4oc5ncccc5c4n3)c2)cn1	104% and 101%
COc1cc2ncnc(Nc3cccc(Cl)c3)c2cc1OC	98.7 ± 14%
COc1cc(N2CCOCC2)ccc1Nc1ncc(F)c(Nc2ccccc2NS(C)(=O)=O)n1	98.1 ± 5.6%
CS(=O)(=O)c1ccc(-c2nc(-c3ccc(F)cc3)c(-c3ccncc3)[nH]2)cc1	108 ± 14%
CC(C)(C)NS(=O)(=O)c1cncc(-c2cc(F)c3nc(N)nn3c2)c1	95.9 ± 22%
COc1cc2nccc(Oc3ccc(NC(=O)Nc4cc(C)on4)c(Cl)c3)c2cc1OC [Tivozanib (AV-951)]	96.3 ± 6.1%
O=C(c1cccc(Cl)c1F)N1CCN(Cc2cccc(Nc3nccs3)n2)CC1	95.9 ± 11%
Cc1ccc(C(=O)N(CCCN)[C@@H](c2oc3cc(Cl)ccc3c(=O)c2Cc2ccccc2)C(C)C)cc1	2.68 ± 8.6%
CNCc1ccc(-c2cc(-c3nc(-c4ccc(S(=O)(=O)C(C)C)cc4)cnc3N)on2)cc1	106 ± 1.8%
CC(C)c1ccc2c(c1)CC[C@@H]1[C@@](C)(CN)CCC[C@@]21C [Leelamine (hydrochloride)]	101.6 ± 0.018%
c1ccc2c(-c3cnn4cc(-c5ccc(N6CCNCC6)cc5)cnc34)ccnc2c1	98 ± 20%
Nc1ncnc2c1c(I)cn2[C@@H]1O[C@H](CO)[C@@H](O)[C@H]1O [5-Iodotubercidin]	92.65 ± 0.91%
N#CC(C#N)=C(N)/C(C#N)=C/c1cc(O)c(O)c(O)c1	98.1 ± 28%
CS(=O)(=O)CCNCc1ccc(-c2ccc3ncnc(Nc4ccc(OCc5cccc(F)c5)c(Cl)c4)c3c2)o1 [Lapatinib]	96.5 ± 5.9%
Cn1cc(-c2ccc3ncc(Cc4ccc5ncccc5c4)n3n2)cn1	100 ± 16%
COc1cc(C(=O)N2CCC(N3CCN(C)CC3)CC2)ccc1Nc1ncc2c(n1)N(C)c1ccccc1C(=O)N2C	97.52 ± 0.43%
O=Nc1c(-c2c(O)[nH]c3ccccc23)[nH]c2ccccc12 [Indirubin-3'-monoxime]	88 ± 13%
